“And” between values parts separate entries of the source, which are not always exact repeats. Equal entries are not always repeated. The source made the active and inactive calls. Rule for the calls: active = hit-call score of the fitted dose curve at least 0.9, where 1 is the maximum; inactive = score below 0.9.
experiment: IUF_NPC2a_radial_glia_migration_120hr: Leibniz Research Institute for Environmental Medicine (IUF) 120-hour Neural Progenitor Cell Migration Assay for Radial Glia Migration (NPC2a) (AID 2284298)
Method: IUF_NPC2-5 is a cell-based, multiplexed assay that uses hNPC, a human primary neural progenitor cells, with measurements taken at 72 or 120 hours after chemical dosing in a 96-well plate. Human neural progenitor cells (hNPC) are generated from human fetal brain cortex at gestational week (GW) 16-19. In the neural progenitor cell migration and differentiation assay (NPC2-5), hNPCs grown as spheres are plated on an extracellular matrix and migrate and differentiate out of the sphere core. The processes radial glia migration, neuronal and oligodendrocyte migration as well as neuronal differentiation, neuronal morphology and oligodendrocyte differentiation are studied using automated phase contrast imaging and automated fluorescence imaging in combination with high content image analysis. In parallel, the cell viability is assessed using an alamar blue viability assay and the cytotoxicity using a lactate dehydrogenase dependent membrane integrity assay.IUF_NPC2a_radial_glia_migration_120hr is one of 12 assay components measured from the IUF_NPC2-5 assay. The migration distance of radial glia at 120 hr is assessed in um from the edge of the sphere core to the edge of the migration area based on fluorescent images of Hoechst-positive nuclei. With the identification of each nucleus position around the sphere core, migration-related parameters can be calculated. First, a nuclei density distribution is calculated for which an algorithm determines relatively more and less dense nuclei areas. This calculation identifies the sphere core by the densest nuclei area in the image. The algorithm further assumes that nuclei density decreases from the sphere core to the periphery. When the nuclei density hits a pre-defined threshold, the outer boundaries of the migration area are determined and the sphere itself is mapped out in a polynomial bounding box. Derived from this box, the size of the migration area and the migration distance are calculated for each well.Data from the IUF_NPC2a_radial_glia_migration_120hr component was analyzed at the endpoint IUF_NPC2a_ radial_glia_migration_120hr in the positive analysis fitting direction relative to DMSO as the negative control and baseline of activity. Using a type of migration reporter, gain or loss-of-signal activity can be used to understand developmental effects.
Culture protocol: After the cell expansion period the cells are cultured for up to four weeks in which they are passaged every week as described in 3.6. Between one to three days after passaging spheres at a size of 0.3 mm are picked for the test method. For the assessment of neural progenitor cell migration and differentiation, the spheres are plated on poly-D-lysine/laminin coated 96-well flat bottom plates in differentiation medium (N2) to initiate migration and differentiation. Thereby one 0.3 mm big sphere is plated in the middle of a well. The differentiation medium consists of DMEM and Ham's F12 at a ratio of 3 to 1 supplemented with 1% N2 and 1% penicillin and streptomycin. Within 5 days NPCs radially migrate out of the sphere core and differentiate into radial glia cells (nestin positive), neurons (TUBB3 positive), oligodendrocytes (O4 positive) and astrocytes (GFAP positive). Cultivation during the test method is performed at 37C and 5% CO2 at a ph of 7.2-7.6.Exposure: 0.3 mm big hNPC are plated in the already prepared test conditions. Exposure starts at day 0 of differentiation and is continued over five days of differentiation until the experiment is terminated. Cells are fed with fresh medium at day 3 of differentiation. Therefore, half of the test condition solution (e.g. solvent control or compound dilution) is replaced by freshly prepared test condition solution.Test Method: Migration distance and cytotoxicity is determined after 72 hours based on brightfield images of each well. The assay is terminated by the assessment of cell viability and cytotoxicity as well as cell fixation after 120 h. […]

SMILES | outcome | AC50
O=C(O)COc1ccc(Cl)cc1Cl | inactive | 
CC1(C)C(C=C(Cl)Cl)C1C(=O)OC(C#N)c1ccc(F)c(Oc2ccccc2)c1 (stereo not drawn) | inactive | 
COP(=O)(OC)OC=C(Cl)Cl |  | 40 µM (active)
O=S1OCC2C(CO1)C1(Cl)C(Cl)=C(Cl)C2(Cl)C1(Cl)Cl (stereo not drawn) |  | 13.1 µM (active)
CC1(c2ccc(Oc3ccccc3)cc2)OC(=O)N(Nc2ccccc2)C1=O (stereo not drawn) |  | 5 µM (active)
CNC(=O)CSP(=S)(OC)OC | inactive | 
O=S(=O)(O)C(F)(F)C(F)(F)C(F)(F)C(F)(F)C(F)(F)C(F)(F)C(F)(F)C(F)(F)F |  | 79.3 µM (active) and 16 µM (active)
O=C(O)C(F)(F)C(F)(F)C(F)(F)C(F)(F)C(F)(F)C(F)(F)C(F)(F)F | inactive | 
CC(C)N(C(=O)COc1nnc(C(F)(F)F)s1)c1ccc(F)cc1 | inactive | 
CC[C@H](C)[C@H]1O[C@]2(C=C[C@@H]1C)C[C@@H]1C[C@@H](C/C=C(\C)[C@@H](O[C@H]3C[C@H](OC)[C@@H](O[C@H]4C[C@H](OC)[C@@H](O)[C@H](C)O4)[C@H](C)O3)[C@@H](C)/C=C/C=C3\CO[C@@H]4[C@H](O)C(C)=C[C@@H](C(=O)O1)[C@]34O)O2 (tested in a mixture with another compound) |  | 3.4 µM (active)
COP(=S)(OC)Oc1ccc([N+](=O)[O-])cc1 | inactive | 
CCC(C)(C)C(=O)OC1=C(c2ccc(Cl)cc2Cl)C(=O)OC12CCCCC2 | inactive | 
O=[N+]([O-])/N=C1\NCCN1Cc1ccc(Cl)nc1 | inactive | 

From PubChem BioAssay (EPA / NIEHS)
